Results filed as inconclusive are left out. Values without a mark were called inactive. Active and inactive are the calls of the source. Calls come from the whole dose curve; as a rule, active = well fitted inhibition curve with a large enough effect; inconclusive = small, poorly fitted or top-dose-only effect; inactive = flat fitted curve, though single readings scatter.
Experiment: P-glycoprotein substrates identified in KB-8-5-11 adenocarcinoma cell line, qHTS therapeutic library screen (AID 1346987); note: nearly all actives have a fitted effect of over 65% in size
Details: KB-8-5-11 (P-gp overexpressing) viability, CellTiter-Glo, 72 h; series mostly up to 44.5 µM; activity change, negative = cytotoxicity: at the top concentration
Outline: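 Luminescence from CellTiter-Glo, read 5 min after addition, quantified survival of KB-8-5-11 (P-gp-overexpressing) cells exposed to compounds for 72 h. AC50 was derived from concentration-response curves.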
% is set by controls: 0 for no effect and ±100 for the full control effect; potency is the fitted concentration of half-maximal effect.

SMILES | activity change, negative = cytotoxicity [%] | Potency
COc1cc(C(=O)O)ccc1NC(=O)C1NC(CC(C)(C)C)C(C#N)(c2ccc(Cl)cc2F)C1c1cccc(Cl)c1F (configuration not stated) | -72.2 | 
C=C1C(=O)O[C@@H]2C[C@H](C)C3=CC(=O)[C@H](O)[C@@]3(C)C[C@H]12 | -2.51 | 
Cc1ccc(C)c(NC(=O)[C@@H]2CCCN2S(=O)(=O)c2cccc3cccnc23)c1 | -18.6 | 
C=C1C(=O)O[C@@H]2[C@H]1CC[C@H](C)[C@]1(CCC(=O)O1)C2(C)O (some centres not stated) | -8.78 | 
CCC[C@@]1(CCc2ccccc2)CC(O)=C([C@H](CC)c2cccc(NS(=O)(=O)c3ccc(C(F)(F)F)cn3)c2)C(=O)O1 | -1.6 | 
CCN(CC)CCCS(=O)(=O)N[C@H](CCc1ccccc1)c1nc(Cc2ccc(Br)cc2)no1 |  | 23.1 µM (active)
Clc1ncoc1-c1c[nH]c2ccccc12 | -2.16 | 

Source: PubChem BioAssay (NCATS)
